# Results reported in PubChem BioAssay AID1970 (National Center for Advancing Translational Sciences (NCATS), 2009).
# Results filed as inconclusive are left out. The source made the active and inactive calls. The call rests on the fitted dose curve; in most records, active means well fitted inhibition curve with a large enough effect; inconclusive means small, poorly fitted or top-dose-only effect; inactive means flat fitted curve, though single readings scatter.
# Molecular target: Dual specificity protein kinase CLK4 (Homo sapiens) (UniProt Q9HAZ1)
# Experiment: Confirmation Assay for Inhibitors of CDC-like Kinase 4 (Kinase-Glo Assay)
# Conditions: recombinant Clk4, Kinase-Glo ATP depletion luminescence; series mostly up to 47.7 µM
# Method: NIH Molecular Libraries Probe Production Centers Network [MLPCN] NIH Chemical Genomics Center [NCGC] MLPCN Grant: 1R03MH084827-01 Assay Submitter (PI): Tom Misteli NCGC Assay Overview: Clk4 (Invitrogen, cat# PV3839) was assayed using ATP and the RS repeat peptide (AnaSpec cat # 61722) as substrates. Following the Clk4 reaction, the remaining ATP levels were detected using Promega Kinase-Glo technology wherein the remaining ATP from the kinase reaction is detected using Ultra-Glo luciferase and D-luciferin which generates a bioluminescence signal from the ATP.
# NCGC Assay Protocol Summary: Two uL/well of substrate-buffer solution (100 uM RS peptide, 1 uM ATP, 25 mM Tris pH7.5, 10 mM MgCl2, 0.5 mM EGTA, 2.5 mM DTT, 0.01% Triton X-100 final concentration) was dispensed into 1536-well, assay plates (Greiner, solid white medium-binding plates) with Aurora Discovery BioRAPTR Flying Reagent Dispenser (FRD; Beckton-Dickenson). Using a Kalypsys pin tool equipped with a 1536-pin tool, 23 nL of compound solution was transferred to the assay plate. One uL/ well Clk4-buffer solution (25 nM Clk4, 25 mM Tris pH 7.5, 10 mM MgCl2, 0.5 mM EGTA, 2.5 mM DTT, 0.01% Triton X-100, final concentrations) was then added using the FRD yielding a total kinase reaction volume of 3 uL/ well. After 4.5 hours of room temperature incubation, 3 uL Kinase-Glo reagent was added for a final assay volume of 6 uL/ well. Luminescence was detected with the ViewLux plate reader (Perkin Elmer, Waltham, MA) after 5 min incubation using a 5 second exposure time and 2x binning.
# Sequence of Dual specificity protein kinase CLK4 (Homo sapiens) (Q9HAZ1 whole entry, looked up): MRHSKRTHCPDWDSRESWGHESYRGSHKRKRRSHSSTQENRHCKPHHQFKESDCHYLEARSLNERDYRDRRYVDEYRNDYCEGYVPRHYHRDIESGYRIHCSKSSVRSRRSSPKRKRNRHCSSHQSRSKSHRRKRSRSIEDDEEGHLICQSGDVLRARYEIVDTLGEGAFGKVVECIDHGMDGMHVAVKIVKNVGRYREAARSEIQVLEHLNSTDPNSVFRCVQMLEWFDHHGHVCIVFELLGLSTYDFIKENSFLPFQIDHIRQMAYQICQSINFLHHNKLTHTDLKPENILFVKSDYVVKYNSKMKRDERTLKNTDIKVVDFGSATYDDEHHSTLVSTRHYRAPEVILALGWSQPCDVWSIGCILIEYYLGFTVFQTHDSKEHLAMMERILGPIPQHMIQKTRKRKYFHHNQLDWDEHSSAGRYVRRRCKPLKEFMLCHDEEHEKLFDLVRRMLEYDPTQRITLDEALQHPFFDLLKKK
row,SMILES,Potency
1,O=C(O)c1ccc(-c2ccc3ncnc(NCCc4cnc[nH]4)c3c2)o1,923 nM (active)
2,CCOC(=O)c1ccc(-c2ccc3ncnc(NCc4cccs4)c3c2)o1,116 nM (active)
3,c1cncc(CNc2ncnc3ccc(-c4ccc5c(c4)OCCO5)cc23)c1,447 nM (active)
4,Cc1cccc(CNc2ncnc3ccc(-c4ccc5c(c4)OCO5)cc23)c1,112 nM (active)
5,CN1CCCC1CCNc1ncnc2ccc(-c3ccc4c(c3)OCO4)cc12 (stereo not given),923 nM (active)
6,Cc1cc(CNc2ncnc3ccc(-c4ccc5c(c4)OCO5)cc23)c(C)o1,119 nM (active)
7,CN(Cc1ccco1)c1ncnc2ccc(-c3ccoc3)cc12,316 nM (active)
8,Cc1csc(CNc2ncnc3ccc(-c4cccc(Cl)c4)cc23)c1,7940 nM (active)
9,Cc1csc(CNc2ncnc3cc(-c4ccc5c(c4)OCO5)ccc23)n1,8440 nM (active)
10,Clc1ccccc1-c1ccc2ncnc(NCc3cccnc3)c2c1,10000 nM (active)
11,c1coc(-c2ccc3ncnc(NCc4cccs4)c3c2)c1,823 nM (active)
12,c1csc(CNc2ncnc3ccc(-c4ccc5c(c4)OCCO5)cc23)c1,112 nM (active)
13,Cc1occc1-c1ccc2ncnc(NCCc3cnc[nH]3)c2c1,519 nM (active)
14,Cc1csc(CNc2ncnc3ccc(-c4ccoc4)cc23)c1,355 nM (active)
15,Cc1cccc(CNc2ncnc3ccc(-c4ccoc4)cc23)c1,199 nM (active)
16,c1nc(NCc2ccc3c(c2)OCO3)c2cc(-c3ccc4c(c3)OCCO4)ccc2n1,2240 nM (active)
17,CCOC(=O)c1ccoc1-c1ccc2ncnc(NCc3ncc[nH]3)c2c1,10400 nM (active)
18,CCCN(Cc1cccs1)c1ncnc2ccc(-c3ccc4c(c3)OCO4)cc12,116 nM (active)
19,Cc1nc(CN(C)c2ncnc3cc(-c4ccc5c(c4)OCO5)ccc23)cs1,5330 nM (active)
20,CC(Nc1ncnc2ccc(-c3ccc4c(c3)OCO4)cc12)c1ccco1 (stereo not given),119 nM (active)

row,SMILES,Potency
1,Cc1cccc(CNc2ncnc3ccc(-c4cccc(C)c4)cc23)c1,8910 nM (active)
2,CC(C)(C)CNc1ncnc2ccc(-c3ccc4c(c3)OCO4)cc12,32.4 nM (active)
3,Cc1csc(CNc2ncnc3ccc(-c4ccc5c(c4)OCCO5)cc23)c1,447 nM (active)
4,CCN(CCc1cn(C)cn1)c1ncnc2ccc(-c3ccc4c(c3)OCO4)cc12,519 nM (active)
5,c1csc(CNc2ncnc3ccc(-c4ccc5c(c4)OCO5)cc23)c1,45.8 nM (active)
6,Cc1nc(CNc2ncnc3ccc(-c4ccc5c(c4)OCO5)cc23)cs1,47.5 nM (active)
7,Cc1cccc(-c2ccc3ncnc(NCc4cc(C)cs4)c3c2)c1,14100 nM (active)
8,Cn1ccc2cc(-c3ccc4ncnc(NCc5cccnc5)c4c3)ccc21,12600 nM (active)
9,Cc1nc(CNc2ncnc3ccc(-c4ccoc4)cc23)cs1,232 nM (active)
10,COc1cccc(-c2ccc3ncnc(NCc4cccc(F)c4)c3c2)c1,631 nM (active)
11,c1cncc(CNc2ncnc3ccc(-c4ccco4)cc23)c1,6310 nM (active)
12,Cc1cccc(-c2ccc3ncnc(NCc4cccs4)c3c2)c1,7080 nM (active)
13,Cc1cccc(-c2ccc3ncnc(NCc4cccc(F)c4)c3c2)c1,4470 nM (active)
14,Cc1csc(CNc2ncnc3ccc(-c4ccc5c(c4)OCO5)cc23)c1,141 nM (active)
15,Cc1cccc(CNc2ncnc3ccc(-c4ccccc4Cl)cc23)c1,12600 nM (active)
16,Cc1csc(CNc2ncnc3ccc(-c4ccc5c(ccn5C)c4)cc23)c1,35500 nM (active)
17,Cc1nc(C)c(-c2ccc3ncnc(NCc4ncc[nH]4)c3c2)s1,1840 nM (active)
18,Cc1nc(CN(C)c2ncnc3ccc(-c4ccc5c(c4)OCO5)cc23)cs1,33.6 nM (active)
19,CN(Cc1nccs1)c1ncnc2ccc(-c3ccc4c(c3)OCO4)cc12,37.7 nM (active)
20,Fc1cccc(CNc2ncnc3ccc(-c4ccccc4Cl)cc23)c1,11200 nM (active)
